This is part of a sample that, as a whole, favours compounds with a hit. Of some 83,000 tested, about 20% had one in any assay.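 Each cell line was grown in a 96-well plate and treated with one concentration of compound for 48 hours. Values below 10 were considered active.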 Activity calls are given as the source filed them.
Legend:
Assay in all cases: NCI-60 one-dose screen, 48 h (100 = growth as untreated, 0 = no growth, -100 = all killed)
Details in all cases: 10 µM unless noted
DU-145 prostate = system: DU-145 prostate
K-562 leukemia = system: K-562 leukemia
MALME-3M melanoma = system: MALME-3M melanoma
MDA-MB-231 breast = system: MDA-MB-231 breast
RXF 393 renal = system: RXF 393 renal
SF-268 CNS = system: SF-268 CNS
SF-295 CNS = system: SF-295 CNS
SF-539 CNS = system: SF-539 CNS
UACC-257 melanoma = system: UACC-257 melanoma
M14 melanoma = system: M14 melanoma
HCT-15 colon = system: HCT-15 colon
HT29 colon = system: HT29 colon
SNB-75 CNS = system: SNB-75 CNS
SNB-19 CNS = system: SNB-19 CNS
U251 CNS = system: U251 CNS
PC-3 prostate = system: PC-3 prostate
SK-MEL-5 melanoma = system: SK-MEL-5 melanoma
UACC-62 melanoma = system: UACC-62 melanoma
LOX IMVI melanoma = system: LOX IMVI melanoma
SK-MEL-28 melanoma = system: SK-MEL-28 melanoma

Measured: growth

CC(C)C1=NOC(=O)C1=Cc1cn(-c2cccnc2)nc1-c1ccccc1
inactive: DU-145 prostate 104% | K-562 leukemia 72.7% | MALME-3M melanoma 111% | MDA-MB-231 breast 96% | RXF 393 renal 64.8% | SF-268 CNS 102% | SF-295 CNS 98.1% | SF-539 CNS 104% | UACC-257 melanoma 111% | M14 melanoma 103% | HCT-15 colon 94.2% | HT29 colon 99.1% | SNB-75 CNS 88.4% | SNB-19 CNS 93.9% | U251 CNS 83.5% | PC-3 prostate 94.1% | SK-MEL-5 melanoma 102% | UACC-62 melanoma 90.4% | LOX IMVI melanoma 80.2% | SK-MEL-28 melanoma 112%

C=C(C)[C@@H]1CC[C@]2(C(=O)O)CC[C@]3(C)[C@H](CC[C@@H]4[C@@]5(C)C/C(=C/c6ccco6)C(=O)C(C)(C)[C@@H]5CC[C@]43C)[C@@H]12
active: DU-145 prostate -35% [100 µM] | K-562 leukemia 8.08% [100 µM] | MALME-3M melanoma -82.3% [100 µM] | MDA-MB-231 breast -60.8% [100 µM] | RXF 393 renal -98.2% [100 µM] | SF-268 CNS -41.5% [100 µM] | SF-295 CNS -82.8% [100 µM] | SF-539 CNS -77.8% [100 µM] | UACC-257 melanoma -64.1% [100 µM] | M14 melanoma -62.6% [100 µM] | HCT-15 colon -65.6% [100 µM] | HT29 colon -56.2% [100 µM] | SNB-75 CNS -70.3% [100 µM] | SNB-19 CNS -51.5% [100 µM] | U251 CNS -58.6% [100 µM] | PC-3 prostate -49.3% [100 µM] | SK-MEL-5 melanoma -73.5% [100 µM] | UACC-62 melanoma -97.6% [100 µM] | LOX IMVI melanoma -60.6% [100 µM] | SK-MEL-28 melanoma -64.7% [100 µM]

N#Cc1c(N2CCOCC2)nc(=S)[nH]c1-c1ccco1
inactive: DU-145 prostate 79.2% | K-562 leukemia 88.4% | MDA-MB-231 breast 61.1% | RXF 393 renal 71.3% | SF-268 CNS 77.3% | SF-295 CNS 47.4% | SF-539 CNS 78.5% | UACC-257 melanoma 92.8% | M14 melanoma 39.8% | HCT-15 colon 71.4% | HT29 colon 63.7% | SNB-75 CNS 15.9% | SNB-19 CNS 83.8% | U251 CNS 76.4% | PC-3 prostate 42.6% | SK-MEL-5 melanoma 62.6% | UACC-62 melanoma 43.7% | LOX IMVI melanoma 63.7% | SK-MEL-28 melanoma 77.6%
active: MALME-3M melanoma 2.17%

C=C(C)[C@@H]1CC[C@]2(C)[C@H](CC[C@@H]3[C@@H]([C@@](C)(O)CCC=C(C)C)CC[C@]32C)[C@@]1(C)CCC(=O)O
active: DU-145 prostate 7.93% [100 µM] | MALME-3M melanoma -39.6% [100 µM] | MDA-MB-231 breast -39.5% [100 µM] | RXF 393 renal -69.2% [100 µM] | SF-268 CNS -17.9% [100 µM] | SF-295 CNS -59.9% [100 µM] | SF-539 CNS -85.7% [100 µM] | M14 melanoma 2.42% [100 µM] | HCT-15 colon -15.9% [100 µM] | HT29 colon 2.65% [100 µM] | SNB-75 CNS -37.5% [100 µM] | SNB-19 CNS -32.8% [100 µM] | U251 CNS -16.7% [100 µM] | PC-3 prostate 5.99% [100 µM] | SK-MEL-5 melanoma -88.2% [100 µM] | UACC-62 melanoma -75.3% [100 µM] | LOX IMVI melanoma -100% [100 µM] | SK-MEL-28 melanoma -83% [100 µM]
inactive: K-562 leukemia 11.6% [100 µM] | UACC-257 melanoma 28.9% [100 µM]

O=C(NCCCCCCCNC(=O)OCc1ccc2c(Cl)cc(Cl)c(O)c2n1)OCc1ccc2c(Cl)cc(Cl)c(O)c2n1
active: DU-145 prostate -87.3% | K-562 leukemia 2.04% | MALME-3M melanoma -87.4% | MDA-MB-231 breast -72% | RXF 393 renal -90.1% | SF-268 CNS -58.8% | SF-295 CNS 1.17% | SF-539 CNS -96.6% | UACC-257 melanoma -41.6% | M14 melanoma -76.4% | HCT-15 colon -24.6% | HT29 colon -67% | SNB-75 CNS -92.4% | SNB-19 CNS 0.446% | U251 CNS -90.8% | PC-3 prostate -54.5% | SK-MEL-5 melanoma -96.1% | UACC-62 melanoma -79.3% | LOX IMVI melanoma -88.5% | SK-MEL-28 melanoma -83.1%

Nc1nc(SCc2cccc([N+](=O)[O-])c2)c2[nH]cnc2n1
inactive: DU-145 prostate 104% | K-562 leukemia 92% | MALME-3M melanoma 107% | MDA-MB-231 breast 103% | RXF 393 renal 73.6% | SF-268 CNS 90.2% | SF-295 CNS 93.6% | SF-539 CNS 103% | UACC-257 melanoma 104% | M14 melanoma 100% | HCT-15 colon 95.1% | HT29 colon 98.4% | SNB-75 CNS 89.5% | SNB-19 CNS 91.7% | U251 CNS 95% | PC-3 prostate 92.3% | SK-MEL-5 melanoma 98% | UACC-62 melanoma 91.3% | LOX IMVI melanoma 77.9% | SK-MEL-28 melanoma 106%

O=S(=O)(NCCCNc1nccc(-c2c(-c3cccc(F)c3)nc3occn23)n1)c1cccc2ccccc12
active: K-562 leukemia 4.01% | MDA-MB-231 breast -0.0227% | HT29 colon 5.59%
inactive: DU-145 prostate 41.4% | MALME-3M melanoma 31.1% | RXF 393 renal 47.9% | SF-268 CNS 36.6% | SF-295 CNS 52.8% | SF-539 CNS 61.8% | UACC-257 melanoma 58.3% | M14 melanoma 31.8% | HCT-15 colon 29.2% | SNB-75 CNS 62.5% | SNB-19 CNS 64.7% | U251 CNS 49.8% | PC-3 prostate 18.1% | SK-MEL-5 melanoma 27% | UACC-62 melanoma 31.5% | LOX IMVI melanoma 35.3% | SK-MEL-28 melanoma 64.9%

COc1ccc2c(c1)C(C)Cc1c(ncnc1-n1cnc3ccccc31)N2C (stereo not given)
active: SF-539 CNS 4.91% | HT29 colon -17.8%
inactive: DU-145 prostate 23.7% | K-562 leukemia 14.2% | MALME-3M melanoma 92.3% | MDA-MB-231 breast 12.9% | RXF 393 renal 12.8% | SF-268 CNS 37.4% | SF-295 CNS 13.6% | UACC-257 melanoma 67.2% | M14 melanoma 18.3% | HCT-15 colon 16.1% | SNB-75 CNS 37.5% | SNB-19 CNS 33.4% | U251 CNS 21.4% | PC-3 prostate 17.5% | SK-MEL-5 melanoma 11.2% | UACC-62 melanoma 39% | LOX IMVI melanoma 26.6% | SK-MEL-28 melanoma 59.5%

O=C(OCc1ccc2c(Cl)cc(Cl)c(O)c2n1)N1CCN(C(=O)c2cc3cc(F)ccc3[nH]2)CC1
active: DU-145 prostate -10.4% | SF-539 CNS -20.1% | M14 melanoma 7.85% | U251 CNS 8.06% | SK-MEL-5 melanoma -33%
inactive: K-562 leukemia 13.3% | MALME-3M melanoma 38.2% | MDA-MB-231 breast 28.2% | RXF 393 renal 16.4% | SF-268 CNS 31.1% | SF-295 CNS 25.1% | UACC-257 melanoma 25.1% | HCT-15 colon 10.6% | HT29 colon 99.1% | SNB-75 CNS 28.6% | SNB-19 CNS 50.2% | PC-3 prostate 15.8% | UACC-62 melanoma 35.3% | LOX IMVI melanoma 12.2% | SK-MEL-28 melanoma 60.7%

O=C(CCNCc1ccccc1)c1ccccc1
inactive: DU-145 prostate 105% | K-562 leukemia 108% | MALME-3M melanoma 104% | MDA-MB-231 breast 121% | RXF 393 renal 116% | SF-268 CNS 108% | SF-295 CNS 90% | SF-539 CNS 98.1% | UACC-257 melanoma 102% | M14 melanoma 105% | HCT-15 colon 106% | HT29 colon 106% | SNB-75 CNS 109% | SNB-19 CNS 114% | U251 CNS 101% | PC-3 prostate 106% | SK-MEL-5 melanoma 99% | UACC-62 melanoma 97.5% | LOX IMVI melanoma 105% | SK-MEL-28 melanoma 113%

CCCCCCCCN(CCCCCCCC)CC(O)c1ccc(Cl)c(C)c1Cl (stereo not given)
inactive: DU-145 prostate 105% | K-562 leukemia 67.9% | MALME-3M melanoma 102% | MDA-MB-231 breast 59.1% | RXF 393 renal 87.6% | SF-268 CNS 91.9% | SF-295 CNS 59.6% | SF-539 CNS 94.3% | UACC-257 melanoma 89.4% | M14 melanoma 85.2% | HCT-15 colon 80.1% | HT29 colon 42.2% | SNB-75 CNS 86.8% | SNB-19 CNS 93.2% | U251 CNS 91.3% | PC-3 prostate 72.9% | SK-MEL-5 melanoma 101% | UACC-62 melanoma 89.2% | LOX IMVI melanoma 53.5% | SK-MEL-28 melanoma 106%

Cn1cc(-c2nnc(-c3cn(C)c4ncccc34)s2)c2ccccc21
inactive: DU-145 prostate 73.6% | K-562 leukemia 27.8% | MALME-3M melanoma 29.1% | MDA-MB-231 breast 40.2% | RXF 393 renal 78.4% | SF-268 CNS 72.1% | SF-295 CNS 47.7% | SF-539 CNS 45.8% | UACC-257 melanoma 96.1% | M14 melanoma 92.8% | HCT-15 colon 45.1% | HT29 colon 54.3% | SNB-75 CNS 49.4% | SNB-19 CNS 76.6% | U251 CNS 74.8% | PC-3 prostate 53.8% | SK-MEL-5 melanoma 63.7% | UACC-62 melanoma 69.2% | LOX IMVI melanoma 86% | SK-MEL-28 melanoma 77.4%

O=C(Nc1cccc(F)c1)c1cc(=O)[nH]c2cc(Br)ccc12
active: HT29 colon 9.92%
inactive: DU-145 prostate 74.2% | K-562 leukemia 21.3% | MALME-3M melanoma 52.8% | MDA-MB-231 breast 72.2% | RXF 393 renal 56.1% | SF-268 CNS 60.8% | SF-295 CNS 38.9% | SF-539 CNS 47.6% | UACC-257 melanoma 57% | M14 melanoma 29.5% | HCT-15 colon 28.6% | SNB-75 CNS 43.7% | SNB-19 CNS 54.7% | U251 CNS 36% | PC-3 prostate 43.8% | SK-MEL-5 melanoma 32% | UACC-62 melanoma 34.4% | LOX IMVI melanoma 43.1% | SK-MEL-28 melanoma 62.3%

Nc1cc(Cl)cc2cccnc12
inactive: DU-145 prostate 109% | K-562 leukemia 98.1% | MALME-3M melanoma 122% | MDA-MB-231 breast 95.8% | RXF 393 renal 112% | SF-268 CNS 88% | SF-295 CNS 114% | SF-539 CNS 98% | UACC-257 melanoma 127% | M14 melanoma 115% | HCT-15 colon 103% | HT29 colon 101% | SNB-75 CNS 79.9% | SNB-19 CNS 109% | U251 CNS 111% | PC-3 prostate 87.5% | SK-MEL-5 melanoma 101% | UACC-62 melanoma 103% | LOX IMVI melanoma 88.1% | SK-MEL-28 melanoma 113%

Source: PubChem BioAssay (NCI)
